These results are taken from PubChem BioAssay (NCI).

Values joined by “and” are separate entries in the source; they are usually repeats but may differ in a detail not shown here. Identical values can stand only once. The panel holds about 83,000 compounds, 20% with a hit somewhere; the sample as a whole holds those more often.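 Note: values are percent growth. 100 is the growth of untreated cells, values between 100 and 0 indicate rising inhibition; between -100 and 0 indicates cell death.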 Unmarked numbers belong to inactive results. Active and inactive are the calls of the source. How the source made its calls: active means growth percent below 10; inactive means the rest.

Test systems include SR leukemia; RPMI-8226 leukemia; OVCAR-8 ovarian; OVCAR-5 ovarian; OVCAR-4 ovarian; SK-OV-3 ovarian; IGROV1 ovarian; OVCAR-3 ovarian; HS 578T breast; NCI/ADR-RES ovarian.
Assay in all cases: NCI-60 one-dose screen, 48 h (100 = growth as untreated, 0 = no growth, -100 = all killed)
Settings in all cases: 10 µM unless noted

In the case of `N#Cc1ccccc1OCC(=O)Nc1nc2c(s1)COc1ccccc1-2`, the growth with SR leukemia is -19.5% (active); in the experiment with RPMI-8226 leukemia it was 96.8%; in the experiment with OVCAR-8 ovarian, 106%; with OVCAR-5 ovarian, 85.4%; with OVCAR-4 ovarian, 99.1%; in the experiment on SK-OV-3 ovarian, 94.7%. For the same compound, the growth in the experiment with IGROV1 ovarian was -3.12% (active); in the experiment with OVCAR-3 ovarian it was 110%; with HS 578T breast, 99.7%; in the experiment with NCI/ADR-RES ovarian, 104%.
Regarding `CC(=O)c1nn(-c2ccccc2)/c(=N/N=Cc2cn(-c3ccccc3)nc2-c2cc3ccccc3oc2=O)s1`, the growth is 88.1% in the experiment with SR leukemia; 102% with RPMI-8226 leukemia; 103% with OVCAR-8 ovarian; 106% in the experiment on OVCAR-5 ovarian; 104% with OVCAR-4 ovarian; 106% with SK-OV-3 ovarian. The growth was 107% with IGROV1 ovarian, 116% with OVCAR-3 ovarian and 107% in the experiment with NCI/ADR-RES ovarian.
As for `CCOC(=O)C(=CCC(C)C)C(=O)OCC`, the growth with SR leukemia was 119%; in the experiment on RPMI-8226 leukemia, 99%; in the experiment with OVCAR-8 ovarian, 109%; in the experiment with OVCAR-5 ovarian, 95.8%; in the experiment with OVCAR-4 ovarian, 95.2%; with SK-OV-3 ovarian it was 98.5%. Moreover, the growth with IGROV1 ovarian was 104%; with OVCAR-3 ovarian, 99.5%; with HS 578T breast it was 98.6%; in the experiment with NCI/ADR-RES ovarian, 93.8%.
In the case of `COc1c(NC=O)c2c(c([N+](=O)[O-])c1OC)C(=O)OC2`, the growth with SR leukemia was 86.9%; with RPMI-8226 leukemia, 78% and 96.5%; in the experiment on OVCAR-8 ovarian, 101% and 109%; in the experiment with OVCAR-5 ovarian, 120% and 99.7%; with OVCAR-4 ovarian, 103%; with SK-OV-3 ovarian it was 107% and 108%. In addition, the growth with IGROV1 ovarian is 103%; in the experiment with OVCAR-3 ovarian, 115%; with HS 578T breast, 109% and 86.8%; in the experiment with NCI/ADR-RES ovarian it was 117% and 108%.
With `CCOC(=O)c1ccc(Nc2ncnc3c2cnn3-c2cccc(F)c2)cc1`, the growth in the experiment with SR leukemia is 94.7%; in the experiment on RPMI-8226 leukemia, 99.5%; in the experiment on OVCAR-8 ovarian it was 98.3%; in the experiment on OVCAR-5 ovarian, 97.1%; with OVCAR-4 ovarian, 99.7%; with SK-OV-3 ovarian, 120%. Also, the growth in the experiment on IGROV1 ovarian was 98.7%; with OVCAR-3 ovarian, 112%; in the experiment on HS 578T breast, 95.9%; in the experiment with NCI/ADR-RES ovarian, 103%.
Consider `COc1cc2ncnc(Nc3ccc(F)c(Cl)c3)c2cc1OCC(=O)N1CCCCC1`, for which the growth is 74.6% in the experiment on SR leukemia; 81.9% with RPMI-8226 leukemia; 89.2% in the experiment on OVCAR-8 ovarian; 67% with OVCAR-5 ovarian; 71.7% with OVCAR-4 ovarian; 21.3% in the experiment with SK-OV-3 ovarian. Besides, the growth was 42.8% in the experiment on IGROV1 ovarian, 73.2% in the experiment on OVCAR-3 ovarian, 94.4% in the experiment on HS 578T breast and 62.1% with NCI/ADR-RES ovarian.
As for `CC[C@H](C)[C@H](NC(=O)[C@H](CCCCN)NC(=O)[C@H](CCCCN)NC(=O)[C@@H](NC(=O)[C@@H](NC(=O)[C@@H](N)Cc1cnc[nH]1)[C@@H](C)CC)[C@@H](C)CC)C(=O)N[C@@H](CCCNC(=N)N)C(=O)N[C@H](C(=O)N[C@@H](Cc1c[nH]c2ccccc12)C(=O)N[C@@H](Cc1ccc(O)cc1)C(=O)N[C@@H](CCCNC(=N)N)C(=O)N[C@@H](CCCCN)C(=O)N[C@@H](C)C(=O)N[C@@H](Cc1c[nH]c2ccccc12)C(=O)N[C@@H](Cc1cnc[nH]1)C(=O)N[C@H](C(=O)N[C@@H](CC(C)C)C(=O)NCC(=O)N[C@@H](CCCCN)C(=O)N[C@H](C(N)=O)C(C)C)C(C)C)[C@@H](C)O`, the growth in the experiment with SR leukemia is 71.9%; in the experiment with RPMI-8226 leukemia it was 56.1%; in the experiment on OVCAR-8 ovarian, 33.7%; with OVCAR-5 ovarian, 48.4%; with OVCAR-4 ovarian it was 77.9%; with SK-OV-3 ovarian it was 35%. The growth is 39.2% in the experiment on IGROV1 ovarian, 44.9% with OVCAR-3 ovarian and 34.8% with NCI/ADR-RES ovarian.
For the compound `CCNC(=O)Nc1ncccc1OCc1ccc(F)cc1`, the growth in the experiment on SR leukemia was 105%; with RPMI-8226 leukemia it was 106%; in the experiment with OVCAR-8 ovarian it was 109%; with OVCAR-5 ovarian, 92.4%; in the experiment on OVCAR-4 ovarian, 96.4%; in the experiment on SK-OV-3 ovarian, 94.2%. The growth in the experiment with IGROV1 ovarian was 102%; with OVCAR-3 ovarian, 102%; with HS 578T breast, 112%; in the experiment on NCI/ADR-RES ovarian it was 93.4%.
`CCCCC(NC(=O)CN1C(=O)/C(=C/C(C)=C/c2ccccc2)SC1=S)C(=O)O` (stereo unspecified): the growth is 115% with SR leukemia; 115% with RPMI-8226 leukemia; 102% with OVCAR-8 ovarian; 101% in the experiment on OVCAR-5 ovarian; 101% in the experiment with OVCAR-4 ovarian; 105% in the experiment on SK-OV-3 ovarian. The growth with IGROV1 ovarian is 102%; in the experiment on OVCAR-3 ovarian, 112%; in the experiment with HS 578T breast it was 102%; in the experiment on NCI/ADR-RES ovarian it was 98%.
In the case of `O=C(CN1C(=O)S/C(=C\C(Cl)=C\c2ccccc2)C1=O)NC1C=CS(=O)(=O)C1` (stereo unspecified), the growth in the experiment on SR leukemia was 6.39% (active); in the experiment with RPMI-8226 leukemia it was 0.667% (active); in the experiment on OVCAR-8 ovarian, 4.68% (active); in the experiment on OVCAR-5 ovarian, 44.2%; with OVCAR-4 ovarian it was 39.4%; in the experiment on SK-OV-3 ovarian it was 98.8%. The growth was -16.1% (active) in the experiment on IGROV1 ovarian, -12.6% (active) with OVCAR-3 ovarian and 24.7% in the experiment on NCI/ADR-RES ovarian.
Consider `COc1ccc(-c2[nH]c3ccccc3c2-c2ccc(OC)cc2)cc1`, for which the growth was 6.13% (active) in the experiment with SR leukemia; 24.1% in the experiment on RPMI-8226 leukemia; 86.1% in the experiment with OVCAR-8 ovarian; 62.6% in the experiment on OVCAR-5 ovarian; 61% in the experiment with OVCAR-4 ovarian; 61.7% in the experiment with SK-OV-3 ovarian. For the same compound, the growth with IGROV1 ovarian was 88.2%; in the experiment with OVCAR-3 ovarian it was 12.9%; in the experiment on NCI/ADR-RES ovarian, 36.2%.
With `Cn1cc(C2=C(c3cccc4ccccc34)C(=O)NC2=O)c2cc(Br)ccc21`, the growth was 60.8% in the experiment on SR leukemia; 121% with RPMI-8226 leukemia; 95.9% with OVCAR-8 ovarian; 126% in the experiment with OVCAR-5 ovarian; 124% in the experiment with OVCAR-4 ovarian; 90.3% in the experiment on SK-OV-3 ovarian. The growth in the experiment with IGROV1 ovarian was 94.9%; with OVCAR-3 ovarian it was 104%; with HS 578T breast, 82%; in the experiment with NCI/ADR-RES ovarian, 92.2%.
